# Reference: PubChem BioAssay (NCI)
# This is part of a sample that, as a whole, favours compounds with a hit. Of some 83,000 tested, about 20% had one in any assay.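 Interpretation: 100, growth as untreated; towards 0, rising growth inhibition; 0, no net growth; 0 to -100, cell death. Compounds scoring below 10 were considered active.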 Unmarked numbers belong to inactive results. The source made the active and inactive calls.
# Test system: MDA-MB-468 breast
# Experiment: NCI-60 one-dose screen, 48 h (100 = growth as untreated, 0 = no growth, -100 = all killed)
# Conditions: 10 µM unless noted
row,Compound,growth
1,CC(C)CSc1nc(N)nc2c1ncn2C1OC(CO)C(O)C1O (stereo not given),96.5%
2,CC(C)c1ncc(CO)n1Cc1c(Cl)cccc1Cl,97.5%
3,COC(=O)c1ccc2oc(NC(=O)c3ccc(Nc4ccc([N+](=O)[O-])cc4C)c([N+](=O)[O-])c3)nc2c1,102%
4,CN1C(=O)N(C)C2Nn3c(s/c(=C\c4ccc(Cl)cc4Cl)c3=O)=NC21 (stereo not given),59%
5,COc1cccc(/C=C2/C(=O)N(Cc3ccco3)SC2=S)c1OC,76%
6,Cn1ccnc1C(=O)/C=C/c1ccc(CNC(=O)c2ccc(Cl)cc2)cc1,-14.5% (active)
7,CCO/C=C1\SC(=S)N(c2cccc(C)c2)C1=O,102%
8,CCc1ccccc1-n1c(-c2ccc(OC)cc2)cc(-c2ccc(OC)cc2)c(C#N)c1=O,96.9%
9,C1=C[C@H]2O[C@@H]1c1ccc3[nH]ccc3c12,76.2%
10,O=C1c2cccnc2C(=O)c2c1c(C(=O)OCCN1CCCCC1)c1ccccn21,-16.6% (active)
11,C[C@H]1O[C@@H](O[C@H]2[C@@H](O)C[C@H](O[C@H]3[C@@H](O)C[C@H](O[C@H]4CC[C@]5(C)C6CC[C@]7(C)[C@@H](C8=CC(=O)OC8)CC[C@]7(O)C6CC[C@@H]5C4)O[C@@H]3C)O[C@@H]2C)C[C@H](O)[C@@H]1O (stereo not given in full),-60% (active)
12,CCN1C(=O)N(CC)C2SC(N/N=C/c3ccc(F)cc3)=NC21 (stereo not given),36.8%
13,O=C(NCCCN1CCN(CCCNC(=O)C2CCCCC2)CC1)C1CCCCC1,110%
14,CC(c1ccccc1)N1CSc2nc3ncncc3n2C1 (stereo not given),-0.761% (active)
15,CCCCCCCCCCOC(c1ccccc1)c1ccccc1,92.1%
16,Cc1nn2c(-c3nc4ccc(Cl)cc4[nH]3)c(-c3ccc(F)cc3)nc2s1,102%
17,O=C1CCCC2=C1C(c1c[nH]c3ccc(Br)cc13)Cc1cc(Br)ccc1N2 (stereo not given),-6.51% (active)
18,Cc1ccc2c(c1)=C/C(=C\c1cc(-c3ccccc3)oc1O)C(=O)N=2,109%
19,CCN1CCN(CCOc2ccc(CNc3ccc4nc(CCC5CCCCC5)[nH]c4c3)cc2)CC1,35%
20,O=C(Cn1cc(CN2C(=O)c3ccccc3S2(=O)=O)nn1)Nc1ccc([N+](=O)[O-])cc1Cl,103%

row,Compound,growth
1,Cn1cccc1/C=C1\C(=O)Nc2ccccc21,-1.95% (active)
2,CCn1c2ccc(/C=N/OCCCN(C)C)cc2c2cc(/C=N/OCCCN(C)C)ccc21,-66.6% (active)
3,O=C(CN1C(=O)S/C(=C\C(Cl)=C\c2ccccc2)C1=O)NC1CCS(=O)(=O)C1 (stereo not given),8.17% (active)
4,CC(C)n1cc(C2=C(c3cccc4ccccc34)C(=O)NC2=O)c2cc(Br)ccc21,44.4%
5,CN1CCN(Cc2ccc(NC(=O)c3cncc(C#Cc4cnc(N)c5ccccc45)c3)cc2C(F)(F)F)CC1,-80.8% (active)
6,O=C1C(N2CCOCC2)=C(I)C(=O)c2ncccc21,42%
7,O=C(Oc1ccccc1)C(Br)C(Br)c1ccccc1 (stereo not given),56.7%
8,CC(=O)OCc1nc(C#N)c(N(C)C)o1,94.1%
9,O=C(N/N=C\c1cccc([N+](=O)[O-])c1)N/N=C/c1cccc([N+](=O)[O-])c1,82%
10,O=C1C=C(OCC=C(C(F)(F)F)C(F)(F)F)c2ccccc2C1=O,-51.2% (active)
11,COc1cccc(C(=O)NNc2nc(Cl)nc(N3CCN(C(c4ccccc4)c4ccccc4)CC3)n2)c1,-17.1% (active)
12,CCOC(=O)c1c(C)nc2ccccc2c1/C=C/c1ccc(OC)cc1,20.6%
13,O=c1c2ccccc2nc(COc2ccccc2)n1NS(=O)(=O)c1ccc(Cl)cc1,40.4%
14,CC(C)[C@H]1COC(=O)N1[C@@H]1C(=O)N([C@@H](CCC(=O)N2CCN(C3CCCC3)CC2)C(=O)N[C@@H]2CCCc3ccccc32)[C@@H]1/C=C/c1cccc(Br)c1,-21.6% (active)
15,O=C1CCCN1C1CCN(Cc2cc3ccccc3[nH]c2=O)c2ccccc21 (stereo not given),83.5%
16,CCCNC(=S)N/N=C(\C)c1ccccn1,-26.3% (active)
17,CCOC(=O)C1=C(C)C(Cl)=N/C1=C\c1[nH]c(Cl)c(C)c1C(=O)OCC,102%
18,CCOC(=O)c1c(NC(=O)c2ccccc2)sc2c(O)c(CN(CC)CC)ccc12,-2.82% (active)
19,Cc1[nH]nc(C(N)=O)c1[N+](=O)[O-],85.5%
20,OC(Cc1cc(CC(O)(C(F)(F)F)C(F)(F)F)nc(CC(O)(C(F)(F)F)C(F)(F)F)c1)(C(F)(F)F)C(F)(F)F,-37% (active)
